Measurements as given in the supplement of paper PMC10127200.
Where a name gives a salt, the structure may show the parent alone.

Experiments:
Assay in all cases: Euclidean distance of Cell Painting phenotypic profile (signed KS, 77 features) to DMSO centroid (dimensionless distance); 5 or 10 uM (library dependent); higher = stronger phenotypic change vs DMSO (phenoactivity)
Conditions in all cases: 48 h
[1] = test system: 786-O
Method in brief: (§1)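 Library compounds were applied at 10 or 5 uM, depending on the library, with 0.1% DMSO final, for 48 h to five cancer lines and a healthy fibroblast line. After staining, cells were imaged confocally at 20X across 9 fields per well, and Harmony extracted 77 features, each scored as a signed Kolmogorov-Smirnov statistic against vehicle wells on the same plate. Phenoactivity is the Euclidean distance between each profile and the median vehicle profile, with profiles first plate-position corrected, correlation-weighted and averaged over replicates at the top dose.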

[2] = test system: A549
Method in brief: as §1

[3] = test system: DU145
Method in brief: as §1

[4] = test system: FB
Method in brief: as §1

[5] = test system: HEPG2
Method in brief: as §1

[6] = test system: OVCAR4
Method in brief: as §1

| SMILES | Euclidean distance [1] | Euclidean distance [2] | Euclidean distance [3] | Euclidean distance [4] | Euclidean distance [5] | Euclidean distance [6] |
| --- | --- | --- | --- | --- | --- | --- |
| C/C1=C2N=C(/C=C3N=C(/C(C)=C4\[N-]C(C(CC(N)=O)C4(C)CCC(=O)NCC(C)OP(=O)([O-])OC4C(CO)OC(n5cnc6cc(C)c(C)cc65)C4O)C4(C)N=C1C(CCC(N)=O)C4(C)CC(N)=O)C(CCC(N)=O)C\3(C)C)C(CCC(N)=O)C/2(C)CC(N)=O.[CH3-].[Co+3] (stereo unspecified) [Methylcobalamin] | 0.89 | 0.91 | 1.12 | 0.99 | 1.02 | 0.959 |
| c1ccc(-c2[nH]ncc2-c2ccnc3ccccc23)nc1 | 0.643 | 0.916 | 0.92 | 1.27 | 1.24 | 0.931 |
| CC(C)c1cc(C(=O)N2Cc3ccc(CN4CCN(C)CC4)cc3C2)c(O)cc1O | 3.5 | 2.81 | 3.91 | 2.97 | 2.99 | 2.89 |
| CCCC(CCC)C(N)=O [Valpromide] | 0.509 | 1.08 | 1 | 1.42 | 0.77 | 1.44 |
| Cc1c(F)cc(C(=O)NC2CC2)cc1-c1ccc(C(=O)NCC(C)(C)C)cn1 | 1.17 | 0.619 | 1.23 | 0.572 | 0.761 | 1.09 |
| O=C(O)Cc1ccccc1Nc1c(Cl)cccc1Cl [Diclofenac Diethylamine] | 0.84 | 0.842 | 0.728 | 0.689 | 0.397 | 0.97 |
| CS(=O)(=O)c1ccc([C@@H](O)[C@@H](CO)NC(=O)C(Cl)Cl)cc1 [Thiamphenicol] | 1.41 | 0.742 | 0.68 | 1.08 | 0.983 | 1.15 |
| CO[C@H]1C[C@@H]2CC[C@@H](C)[C@@](O)(O2)C(=O)C(=O)N2CCCC[C@H]2C(=O)O[C@H]([C@H](C)C[C@@H]2CC[C@@H](OP(C)(C)=O)[C@H](OC)C2)CC(=O)[C@H](C)/C=C(\C)[C@@H](O)[C@@H](OC)C(=O)[C@H](C)C[C@H](C)/C=C/C=C/C=C/1C [Deforolimus] | 2.73 | 2.02 | 1.35 | 3.08 | 1.23 | 2.14 |
| N#CC(c1ccc(Cl)cc1)c1c(Cl)cc(-n2ncc(=O)[nH]c2=O)cc1Cl (stereo unspecified) [Diclazuril] | 1.07 | 1.53 | 0.762 | 1.53 | 2.11 | 1.22 |
| O=C(/C=C/c1ccc(O)c(O)c1)O[C@@H]1C[C@](O)(C(=O)O)C[C@@H](O)[C@H]1O [Chlorogenic Acid] | 1.05 | 1.05 | 1.38 | 1.17 | 1.21 | 1.15 |
| O=C(Nc1ccccc1)OCC(CN1CCCCC1)OC(=O)Nc1ccccc1 (stereo unspecified) [Diperodon HCl] | 1.03 | 1.43 | 1.31 | 1.59 | 0.984 | 1.64 |
| Nc1ccc(S(=O)(=O)Nc2ncccn2)cc1 [Sulfadiazine] | 1.39 | 0.735 | 1.5 | 1.03 | 2.25 | 1.43 |
| CC(C)(OCc1nn(Cc2ccccc2)c2ccccc12)C(=O)O [Bindarit] | 0.377 | 0.614 | 0.791 | 0.934 | 0.939 | 0.825 |
| O=C(Nc1ccc(Oc2ccc(Cl)cc2)c(Cl)c1)c1cc(I)cc(I)c1O [Rafoxanide] | 1.36 | 1.72 | 1.23 | 1.19 | 1.44 | 1.54 |
| COc1cc2nccc(Oc3ccc(NC(=O)NC4CC4)c(Cl)c3)c2cc1C(N)=O [lenvatinib Mesylate] | 1.2 | 1.1 | 1.71 | 3.39 | 0.829 | 2.16 |
| COc1cc2nc(N3CCCN(C)CC3)nc(NC3CCN(Cc4ccccc4)CC3)c2cc1OC | 4.16 | 3.99 | 3.51 | 4.73 | 4.64 | 3.6 |
| C[C@H](O)C(=O)Nc1c(I)c(C(=O)NC(CO)CO)c(I)c(C(=O)NC(CO)CO)c1I [Iopamidol] | 0.656 | 0.571 | 0.699 | 1.06 | 0.734 | 1.33 |
| COC(=O)N1CCN(Cc2cccc(NC(=O)Nc3ccc(C)nc3)c2F)CC1 | 1.27 | 1.17 | 0.538 | 0.851 | 0.768 | 1.28 |
| COc1ccc2cc3[n+](cc2c1OC)CCc1cc2c(cc1-3)OCO2 [Berberine HCl] | 0.872 | 1.5 | 0.626 | 0.96 | 1.8 | 0.946 |
| CCCc1nc2c(C)cc(-c3nc4ccccc4n3C)cc2n1Cc1ccc(-c2ccccc2C(=O)O)cc1 [Telmisartan] | 1.83 | 0.747 | 1.03 | 1.03 | 1.95 | 1.02 |
| C=CC(=O)N1CCC(Oc2cc3c(Nc4ccc(Cl)c(Cl)c4F)ncnc3cc2OC)CC1 [Poziotinib (HM781-36B)] | 1.98 | 3.02 | 2.11 | 2.99 | 3.43 | 2.12 |
